Screening results (PubChem BioAssay)
IL1B NFkB inh: inhibitors of IL-1B driven NFkB p65 nuclear import, primary screen, imaging, HUVEC, IL-1B stimulus, high-content imaging; HUVEC IL-1B NFkB p65 nuclear translocation imaging; 94,000 tested, 0.43% active; AID 796, 2007; inhibition, % at 2 µM;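 active means inhibition above about 30% together with a positive call from visual inspection of the well image, limit read from the data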;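 further: nuclear over cytoplasmic p65 intensity ratio measured by imaging; 0% = IL-1B stimulated DMSO wells and 100% = unstimulated DMSO wells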
Cav32 inh: Cav3.2 calcium influx blockers – cell-based, Fluo-4 calcium fluorescence, FDSS, MLSMR library, primary screen; Cav3.2-expressing cells; stronger effect = lower value; B-score at 10 µM; 100,000 tested, 4% active; AID 449739, 2010;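 active means single-dose well whose peak fluorescence ratio is a statistical outlier from its plate by either plate-standardised score or position-corrected B-score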
NFkB transloc pot: enhancers of NFkB p65 translocation in HUVEC – imaging, IL-1B stimulus, high-content imaging, primary screen; activation, % at 2 µM; HUVEC IL-1B NFkB p65 nuclear translocation imaging; 94,000 tested, 0.3% active; AID 819, 2007;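 active means activation above 40%, about the mean plus 3 SD, also judged a hit on visual image review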;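 further: percent activation is computed from the nuclear over cytoplasmic p65 intensity ratio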
IL1B cytotox: cytotoxicity in IL-1B stimulated HUVEC, primary screen, cytotoxicity control for IL-1B NFkB translocation project, imaging, Hoechst nuclear count, IL-1B stimulus | HUVEC cell count loss | cell count reduction, % at 2 µM | 94,000 tested, 0.41% active | AID 845, 2007;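 active means cell count reduction more than 3 SD above the screen-wide mean, cut at about 70% in these data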;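 further: normalized per plate to untreated control cells as the no-loss baseline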
* marks the source's active call; other numbers are inactive results; u = inconclusive; x = no result given. Most compounds without a hit are left out; they make up all but 4.4% or so of the library.

SMILES | IL1B NFkB inh | Cav32 inh | NFkB transloc pot | IL1B cytotox
Cc1cc(C(F)(F)F)n2ncc(C(=O)O)c2n1 | 1 | 0.36 | -1 | 16
O=C1CC(N2CCOCC2)C(=O)N1CCc1ccccc1 (stereo not drawn) | 8 | -0.29 | -8 | -4
Cc1ccc(S(=O)(=O)N(C)c2cc(S(=O)(=O)N3CCC(C)CC3)c(C)cc2C)cc1 | -21 | -3.6 | 21 | 94*
O=S(=O)(NCc1ccccc1)c1ccc(S(=O)(=O)N(Cc2ccccn2)C2CCCC2)cc1 | 3 | -4.1* | -3 | -31
CCN(C(=O)Cn1c(=O)n(Cc2ccccc2)c(=O)c2ccccc21)c1cccc(C)c1 | -21 | -6.4* | 21 | 4
O=C(NCc1ccc2c(c1)OCO2)c1cc(-c2ccccc2)on1 | -5 | -4.6* | 5 | -7
C=CCn1nnc2sc3c(c2c1=O)CCC(C)C3 (stereo not drawn) | 48* | -0.11 | -48 | -47
O=[n+]1c2c(n([O-])c3cc(F)c(N4CCCC4)cc31)CCCC2 | -6 | -7.3* | 6 | -26
CC(=O)CCn1c(=O)n(CCC(C)=O)c(=O)n(CCC(C)=O)c1=O | -3 | 0.49 | 3 | 39
CCN(CC)c1ccc2c(Cl)c(Br)c(=O)oc2c1 | -25 | -6.4* | 25 | -26
Cc1c(C(=O)N2CCC(C)CC2)sc2ncnc(N3CCN(c4ccccc4)CC3)c12 | 6 | x | -6 | -6
Cc1nn(C)cc1/C=N/NC(=O)C(C)(C)Oc1ccc(Cl)cc1 | -1 | 0.8 | 1 | -3
CCC(C)(C)n1nnnc1C(c1ccncc1)N1CCC(Cc2ccccc2)CC1 (stereo not drawn) | -44 | -3.7* | u | 16
Cc1cc(C)c2c(-n3cccc3)c(C(=O)NNS(=O)(=O)c3ccc(Br)cc3)sc2n1 | 2 | -4.7* | -2 | -36
Cc1ccc(-n2c(O)c(C=Nc3ccc4c(c3)OCO4)c3ccccc3c2=O)cc1C | -17 | -1.6 | 17 | 2
O=C(CCNc1cccc(Cl)c1)c1ccco1 | x | 0.064 | x | x
O=C(Nc1cccnc1)C(Cc1ccccc1)n1cccc1 (stereo not drawn) | 0 | 0.26 | 0 | 10
CC(C)(C)NC(=O)c1ccccc1-c1nc(-c2ccccc2Cl)no1 | 2 | -2.8 | -2 | -27
Cc1cccc(NC(=O)C2(c3ccc([N+](=O)[O-])cc3)CCCC2)c1 | -5 | -5.5* | 5 | -52
COc1ccc(-c2cc(C(F)(F)F)nc(SCCC(=O)NCc3ccccc3)n2)cc1 | -3 | -5.7* | 3 | 22
COc1cc(C)c(/C=C/C(C)=C/C=C/C(C)=C/C(=O)O)c(C)c1C | x | 0.27 | x | x
COc1ccc(-n2c(O)c(/C=N/n3cnnc3)c3ccccc3c2=O)cc1 | 1 | -0.74 | -1 | 20
O=C(Cn1c(=O)n(CCCCC(=O)NC2CCCC2)c(=O)c2ccccc21)NCCC1=CCCCC1 | 40* | -0.45 | -41 | 3
C/C(=N\NC(=O)CC1N=C(Cc2ccccc2)NNC1=O)c1ccccc1 (stereo not drawn) | -6 | 0.75 | 6 | -11
Cc1cc(Cl)c(S(=O)(=O)N2CCCCCC2)cc1OCC(=O)NC1CCCCC1 | 8 | -4.2* | -8 | -74
SMILES | IL1B NFkB inh | Cav32 inh | NFkB transloc pot | IL1B cytotox
O=C(C1=COCCO1)N1CCN(C(c2ccccc2)c2ccccc2)CC1 | -17 | -0.87 | 17 | -19
Cc1cc(C)c(N(C(=O)Cn2nnc3ccccc32)C(C(=O)NC(C)(C)C)c2ccsc2)c(C)c1 (stereo not drawn) | 6 | -1.1 | -6 | 0
COc1cc(NC(=O)c2cc3ccccc3o2)c(OC)cc1Cl | 100* | -0.00096 | -100 | 78*
COc1cccc(-c2csc(N3CCN(C(=O)NC45CC6CC(CC(C6)C4)C5)CC3)n2)c1 | -10 | -3.3* | 10 | -26
COc1ccccc1CNC(=O)CSc1nc2nc(C)cc(C)n2n1 | 10 | 0.56 | -10 | 6
Cc1ccc([N+](=O)[O-])cc1NC(=O)CCSc1ccc(Cl)cc1 | 2 | -3.4 | -2 | 21
CN(C)S(=O)(=O)c1ccc(NC(=O)CN2CCN(C(c3ccccc3)c3ccccc3)CC2)cc1 | 2 | -0.65 | -93 | 65
COc1cccc(SCc2noc(C(=O)NCCC(C)C)c2C(=O)NCCC(C)C)c1 | x | -1.1 | x | x
CCOC(=O)c1c(CN2CCN(Cc3ccccc3)CC2)n(C)c2cc(Br)c(OC)cc12 | -38 | -7* | 38 | -5
COc1ccc(C(=O)OCC2CC(c3ccccc3)N(C)O2)cc1 (stereo not drawn) | 47* | -0.096 | -47 | -24
CCn1c(CSc2nc3ccccc3s2)nc2ccccc21 | -17 | -5.7* | 17 | -33
O=C(COc1ccc(Cl)cc1Cl)N1CCCN(C(=O)COc2ccc(Cl)cc2Cl)CC1 | -6 | -4.6* | 6 | -3
CCC1=NNc2cccc3c(OC)ccc1c23 | -40 | -0.48 | 40* | -85
CCCCCCSC1=C(C#N)C(c2ccc(O)cc2)CC(=O)N1 (stereo not drawn) | 2 | -3.1 | -2 | -19
COc1ccc([C@@H]2C=C(C(=O)O)O[C@H](OCCCCO)C2)cc1 | x | -0.019 | x | x
Cn1c(=O)oc2cc(S(=O)(=O)N3CCN(Cc4ccc5c(c4)OCO5)CC3)ccc21 | 11 | -0.51 | -11 | 87*
CCCCn1c(=O)cc(O)c2ccccc21 | -22 | 0.24 | 22 | 4
Cc1occc1-c1nnc(SCC(=O)c2ccc(F)cc2)n1Cc1ccco1 | -10 | -2.3 | 10 | 23
COc1ccc(C2(C(=O)NCCCN3CCOCC3)CCOCC2)cc1 | -11 | x | 11 | 24
CC(C)(C)N=C1NC(=NC(C)(C)C)c2ccccc21 | -8 | -0.62 | 8 | 1
CCOC(=O)Cn1nnnc1CN(Cc1ccc(OC)cc1)Cc1cc2cc(CC)ccc2[nH]c1=O | -6 | -5.4* | 6 | 6
Cc1ccc(C(=O)Nn2cnc3scc(-c4cccs4)c3c2=O)c(O)c1 | -11 | -3.5* | 11 | -12
Cc1cc(C(F)(F)F)nn1CCCNC(=O)c1cnccn1 | x | -1.3 | x | x
O=c1[nH]c(/C(=N\O)c2ccccc2)no1 | x | 0.036 | x | x
COc1ccc(N(CC(=O)N2CC=C(c3ccccc3)CC2)S(=O)(=O)c2c(C)noc2C)cc1 | -25 | -1 | 25 | -2
SMILES | IL1B NFkB inh | Cav32 inh | NFkB transloc pot | IL1B cytotox
COC(=O)CNC(=O)CN1C(=O)N(c2ccccc2)C(N(O)C(=O)Nc2ccccc2)C1(C)C (stereo not drawn) | -1 | 0.68 | 1 | -5
CCCC1S/C(=N/N=C/c2ccc(OC)cc2)N(Cc2ccc(OC)cc2)C1=O (stereo not drawn) | -4 | -3.7* | 4 | -34
COc1ccc2c(c1)C1NC(=S)NC(C)(O2)C1C(=O)Nc1ccccc1C (stereo not drawn) | 1 | 0.15 | -1 | -5
CCOC(=O)N1CCC(n2c(SCC(=O)OCc3ccccc3)nc3ccsc3c2=O)CC1 | 2 | -4* | -2 | -18
O=C(Nc1ccc2nc(-c3cccs3)[nH]c2c1)c1cccs1 | 6 | -0.76 | -6 | 90*
COC(=O)c1sccc1NC(=O)CSc1ccccc1NS(=O)(=O)c1ccc(F)cc1 | 7 | -5.6* | -7 | -31
